Screening results (PubChem)
Most compounds without a hit are left out; they make up all but 28% or so of the library.
Mac1 fbg enh: CD11b/CD18-fibrinogen binding enhancement; P05107+P11215; hit rate 0.07% among 93,000; activation, % at 10 µM; K562 CD11b/CD18 adhesion to fibrinogen, ATPlite luminescence;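 active means 10 µM primary screen giving 50% or more activity, confirmed by 40% or more on retest at that dose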
Target sequence (P05107 whole entry, looked up, other chains not shown): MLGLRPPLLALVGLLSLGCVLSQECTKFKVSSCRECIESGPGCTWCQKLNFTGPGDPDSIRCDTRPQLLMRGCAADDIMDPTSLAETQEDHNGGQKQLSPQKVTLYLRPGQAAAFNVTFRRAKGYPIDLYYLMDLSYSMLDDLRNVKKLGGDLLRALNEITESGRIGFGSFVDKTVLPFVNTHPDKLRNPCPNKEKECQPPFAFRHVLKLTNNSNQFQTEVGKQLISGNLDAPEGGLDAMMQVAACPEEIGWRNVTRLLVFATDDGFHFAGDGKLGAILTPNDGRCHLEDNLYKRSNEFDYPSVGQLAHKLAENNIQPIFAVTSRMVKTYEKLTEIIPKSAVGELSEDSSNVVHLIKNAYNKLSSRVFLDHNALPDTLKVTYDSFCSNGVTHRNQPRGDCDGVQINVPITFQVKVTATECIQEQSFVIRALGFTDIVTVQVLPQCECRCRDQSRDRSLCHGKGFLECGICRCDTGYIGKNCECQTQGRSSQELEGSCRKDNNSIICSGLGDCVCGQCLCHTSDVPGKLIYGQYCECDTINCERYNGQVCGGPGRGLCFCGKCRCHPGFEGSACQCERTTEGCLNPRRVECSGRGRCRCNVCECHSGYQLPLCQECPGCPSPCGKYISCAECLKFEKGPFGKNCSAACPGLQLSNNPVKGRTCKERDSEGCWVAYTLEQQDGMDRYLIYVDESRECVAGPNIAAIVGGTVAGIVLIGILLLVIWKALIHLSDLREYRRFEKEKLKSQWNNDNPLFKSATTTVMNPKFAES
CYP2C9 activ: increases human cytochrome P450 2C9 activity; activation factor at 5 µM; recombinant CYP2C9, luciferin-H conversion, luminescence; hits give high values; factor 1 = untreated enzyme, 0 = blocked; hit rate 1.4% among 96,000;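 active means activation factor of 2 or more for CYP2C9 at a 5 µM dose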;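 further: 0 = sulfaphenazole-blocked wells and 1 = vehicle-only wells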
CYP2C19 act: activators of human cytochrome P450 2C19; P33261; recombinant CYP2C19, luciferin-H EGE luminescence; hits give high values; 0 = fully inhibited enzyme, 1 = untreated enzyme; activation factor at 5 µM; 96,000 tested, under 10 active; AID 1025;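 active means activation factor of at least 2 at 5 µM in the primary screen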;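 further: 0 = wells with 2.5 mM tranylcypromine and 1 = vehicle-only wells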
Mac1 fbg inh: inhibitors of human CD11b/CD18 binding to fibrinogen; P05107+P11215; K562 CD11b/CD18 adhesion to fibrinogen, ATPlite luminescence; Mn2+ added to activate the integrin; inhibition, % at 10 µM; hit rate 0.54% among 93,000; AID 1497;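 active means primary inhibition of 50% or more at 10 µM, then 40% or more on retest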
CYP2C19 inhib: blocks human cytochrome P450 2C19. P33261. CYP2C19 Supersomes, luciferin-H EGE luminescence, 30 min. inhibition, % at 5 µM. hit rate 21% among 96,000;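 active means CYP2C19 inhibition above a set limit at 5 µM in the primary screen, cut at about 50% in these data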;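 further: plate controls were negative control wells for no effect and 2.5 mM tranylcypromine positive control for full effect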
CYP2C9 inhib: inhibitors of human CYP2C9; hit rate 20% among 96,000; AID 777; CYP2C9 Supersomes, luciferin-H conversion, luminescence; P11712; inhibition, % at 5 µM;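 active means blocking of liver enzyme CYP2C9 beyond about 50% at 5 µM, limit read from the data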
Numbers without * were called inactive; / = not tested or not shown.

SMILES	Mac1 fbg enh	CYP2C9 activ	CYP2C19 act	Mac1 fbg inh	CYP2C19 inhib	CYP2C9 inhib
COC(=O)C1CSC(C(=O)OC)N1C(=O)Nc1ccc(Cl)c(Cl)c1 (configuration not stated)	-1.4	0.3	0.4	17.8	61.3*	66.7*
Cc1cc2cc(CN(C(=O)C3CC3)C3CCCC3)c3nnnn3c2cc1C	1.5	0.3	0	-9.9	95.6*	71.6*
O=C(CSc1nnc(Cc2ccccc2)o1)Nc1ccc(Br)cn1	12.7	1	0.7	-2.6	32.9	-1.2
COc1ccc(OC)c(-n2c(SCC(N)=O)nnc2-c2c[nH]c3ccccc23)c1	0.1	0.4	0.6	-5.0	38.7	58.4*
CCn1c(SCC(=O)c2ccc(O)c(O)c2)nnc1-c1ccc(C)cc1	-6.3	0.9	0.6	21.7	36.5	5.7
O=CN(Cc1ccco1)C1(C(=O)NC2CCCCC2)CCCCC1	-0.8	1.1	0.9	4.9	13.4	-9.5
CC1CC(C)CN(c2ccc(-n3cnnn3)cc2[N+](=O)[O-])C1 (configuration not stated)	/	0.8	0.4	/	64.0*	18.6
CCC(C)[C@@H](C(=O)Nc1ccc2c(c1)OCO2)N1Cc2ccccc2C1=O (some centres not stated)	-0.9	0.5	0.3	6.3	68.7*	50.7*
CC1=C(C#N)C(Nc2ccc(C)cn2)(C(F)(F)F)C(=O)N1 (configuration not stated)	2.1	0.6	0.1	2.1	89.1*	41.7
CCn1cc([N+](=O)[O-])c(C(=O)Nc2nc(-c3ccc(C)cc3)c(C)s2)n1	-2.1	0.7	0.9	-1.4	12.6	27.0
O=C1CC(c2ccccc2)n2nc(NC(=O)c3ccccc3)nc2N1 (configuration not stated)	-5.5	1.1	1.2	16.3	-16.7	-13.2
C=CCn1c(C)cc(C(=O)CSc2nnc(NC(C)C)s2)c1C	-1.9	0.8	0.3	-4.4	73.3*	17.9
Cc1ccc(NC(=O)c2ccc(CSc3nnc(-c4ccncc4)n3C)cc2)c(C)c1	/	0.3	0.8	/	20.3	65.8*
COc1cc(OC)cc(C(=O)N(Cc2nc(-c3cccc(C)c3)no2)C(C)C)c1	-0.3	0.1	0.1	11.2	85.7*	94.6*
CCOC(=O)C1CCCN(C(=O)c2ccccc2NC(C)=O)C1 (configuration not stated)	-0.3	1	1	-6.0	1.1	-4.5
O=C(Cc1cccs1)Nc1nnc(-c2ccncc2)s1	2.5	0	0	-0.8	98.2*	95.6*
COc1ccc(C=O)cc1COc1c(F)c(F)cc(F)c1F	-5.6	0.6	0.4	-3.8	60.0*	43.8
CCOCCCNCC(=O)Nc1ccccc1N1CCOCC1	-1.8	1.2	1	1.0	0.4	-21.9
COc1cc(NC(=O)C2CCCN2S(=O)(=O)c2cccc3cccnc23)cc(OC)c1OC (configuration not stated)	-1.5	0.2	1	-5.7	-0.7	83.3*
CCOC(=O)c1c(NC(=O)COC)sc2c1CCCC2	-1.6	0.4	0.8	-44.2	16.2	58.2*
Cc1ccc2c(c1)C(c1ccccc1)N(C(=O)C(C)C)CC(=O)N2 (configuration not stated)	1.6	0.7	0.9	-56.0	6.1	34.2
CC1CCCC(C)N1C(=O)Cc1ccccc1 (configuration not stated)	1.5	0.6	0.2	-6.4	76.2*	41.4
C=CCn1c(-c2cccn(Cc3ccc(Cl)cc3Cl)c2=O)n[nH]c1=S	/	0.9	0.2	/	80.2*	5.8
Cc1cc(C)cc(-n2nnnc2SCC(=O)Nc2cccc(NC(=O)c3ccco3)c2)c1	10.1	0.7	0.6	-19.0	36.2	34.4
Cc1ccc(CCNC(=O)C2CCN(S(=O)(=O)c3cccc4nonc34)CC2)cc1	25.7	1.2	0.9	2.0	5.3	-22.2
SMILES	Mac1 fbg enh	CYP2C9 activ	CYP2C19 act	Mac1 fbg inh	CYP2C19 inhib	CYP2C9 inhib
COC(=O)C1=C(C)N=C2SC(C#N)=C(N)N2C1c1cc(OC)c(OC)c(OC)c1 (configuration not stated)	-5.8	0.1	0.1	-10.8	86.8*	93.2*
CCC(=O)n1nc(-c2ccco2)nc1SCc1ccccc1	2.9	0.4	0.2	-12.9	78.4*	63.8*
Cc1ccc(Cn2nnc3c(=O)n(CC(=O)c4ccccc4)cnc32)cc1	0.4	0.4	1	-47.2	0.8	60.3*
COc1ccc(-c2nc(SCc3ccccc3)n(C(=O)c3ccco3)n2)cc1	2.0	0.7	1.1	-1.0	-6.2	26.9
COc1ccccc1C1CC(c2ccco2)=NN1c1ccccc1 (configuration not stated)	-0.9	/	/	-5.7	/	/
Cc1ccc2occ(CN3CCN(Cc4ccccc4)CC3)c(=O)c2c1	/	1.2	0.9	/	12.7	-17.8
COc1ccc(C)cc1NC(=O)C(Sc1nnc(Nc2ccccc2F)s1)c1ccccc1 (configuration not stated)	8.7	/	/	9.5	/	/
CC(=NCCc1ccccc1)C1=C(O)CSC1=O	1.4	0.6	0.3	-11.7	67.2*	38.9
O=C(CCn1cnc2ccccc2c1=O)Nc1ccc2c(c1)OCCO2	4.1	0.5	0.5	-3.4	53.2*	53.4*
CCOC(=O)c1[nH]c2ccc(Br)cc2c1NC(=O)CCN1CCC(C)CC1	3.7	0.8	0.4	-12.2	58.2*	24.0
N/C(Cc1cccs1)=N\OC(=O)COc1ccc(Cl)cc1Cl	-0.1	0.9	0.7	3.5	32.7	8.0
CCCCn1c(CN2CCN(c3cccc(Cl)c3)CC2)nc2c1c(=O)n(C)c(=O)n2C	-12.5	0.1	0.4	89.9	56.3*	85.3*
COc1nc(N(c2ccccc2)c2ccccc2)nc(-n2ccnc2)n1	0.0	0.4	0.1	12.4	85.7*	63.6*
CCOc1cc(NC(=S)NCCCN2CCOCC2)c(OCC)cc1NC(=O)CC(C)C	4.1	0.9	0.7	-4.8	31.4	6.3
O=C1C2C3C=CC(CC3)C2C(=O)N1/N=C/c1ccc(O)cc1 (configuration not stated)	-5.6	2*	0.7	4.0	27.8	-95.9
CCOC(=O)c1sc(NC(=O)CN2CCCC2)c(C(=O)OCC)c1C	22.1	0.8	1	-4.4	3.5	16.1
CCC(C)(c1nnnn1-c1c(C)cccc1C)N(N=O)c1cccc(C(F)(F)F)c1 (configuration not stated)	-1.1	/	/	15.0	/	/
O=C(Nc1cccc(F)c1)C1CC(=O)N(c2ccc(Br)cc2)C1 (configuration not stated)	0.7	0.4	0.4	-20.4	62.8*	62.6*
CCN(Cc1cc2ccccc2[nH]c1=O)C(=O)c1cccnc1	-2.7	1	1	6.6	3.6	2.6
COc1ccc(-c2oc3ncnc(NCCN4CCOCC4)c3c2-c2ccc(OC)cc2)cc1	-2.3	0.7	0.8	2.3	22.6	30.2
CCn1c(-c2ccccc2)c[nH]c1=S	-3.3	0.7	0.4	0.3	58.4*	31.4
O=C(CSc1nc2ccccc2[nH]1)N1CCN(c2ccccc2)CC1	-1.2	0.6	0.5	2.6	49.5	43.5
CN(C)C(CNC(=O)c1cccnc1Sc1ccccc1)c1ccco1 (configuration not stated)	-0.6	0.9	0.9	-24.9	11.8	9.7
